sEH inhibitor: soluble epoxide hydrolase (human) inhibition; P34913; recombinant human sEH enzymatic activity assay; inhibition, % at 2 µM; actives 0.34% (n = 91,000); in the data active = inhibition above about 80%
CYP2C9 inhib: blocks human cytochrome P450 2C9; actives 20% (n = 96,000); CYP2C9 Supersomes, luciferin-H conversion, luminescence; P11712; inhibition, % at 5 µM;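 active = blocking of liver enzyme CYP2C9 beyond about 50% at 5 µM, limit read from the data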
Target sequence (P11712 whole entry, looked up): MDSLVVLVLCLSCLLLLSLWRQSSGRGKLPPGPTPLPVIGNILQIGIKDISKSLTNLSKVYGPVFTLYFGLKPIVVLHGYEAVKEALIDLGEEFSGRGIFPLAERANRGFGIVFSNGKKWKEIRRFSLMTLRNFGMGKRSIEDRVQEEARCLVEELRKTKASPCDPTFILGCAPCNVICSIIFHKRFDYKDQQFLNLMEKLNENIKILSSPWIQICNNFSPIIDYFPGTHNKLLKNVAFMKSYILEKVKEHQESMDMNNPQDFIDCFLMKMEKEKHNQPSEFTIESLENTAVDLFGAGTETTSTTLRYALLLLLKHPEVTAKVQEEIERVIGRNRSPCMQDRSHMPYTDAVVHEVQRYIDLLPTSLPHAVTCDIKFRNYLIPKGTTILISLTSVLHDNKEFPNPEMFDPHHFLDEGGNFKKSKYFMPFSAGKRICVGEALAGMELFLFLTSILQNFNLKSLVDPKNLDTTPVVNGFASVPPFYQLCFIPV
CYP2C9 activ: activators of human CYP2C9 | P11712 | recombinant CYP2C9, luciferin-H conversion, luminescence; hits give high values; factor 1 = untreated enzyme, 0 = blocked | activation factor at 5 µM | actives 1.4% (n = 96,000) | AID 1024;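 active = activation factor of 2 or more for CYP2C9 at a 5 µM dose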;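 also: 0 = sulfaphenazole-blocked wells and 1 = vehicle-only wells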
CYP2C19 inhib: blocks human cytochrome P450 2C19. P33261. CYP2C19 Supersomes, luciferin-H EGE luminescence, 30 min. inhibition, % at 5 µM. actives 21% (n = 96,000). AID 778;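 active = CYP2C19 inhibition above a set limit at 5 µM in the primary screen, cut at about 50% in these data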;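 also: plate controls were negative control wells for no effect and 2.5 mM tranylcypromine positive control for full effect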
sEH act: soluble epoxide hydrolase (human) activation | P34913 | purified human sEH enzymatic activity, activator screen | activation, % at 2 µM | actives 0.04% (n = 91,000); in the data active = activation above about 37%
CYP2C19 act: cytochrome P450 2C19 (human) activation. recombinant CYP2C19, luciferin-H EGE luminescence; hits give high values; 0 = fully inhibited enzyme, 1 = untreated enzyme. 96,000 tested, under 10 active. activation factor at 5 µM. P33261;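 active = activation factor of at least 2 at 5 µM in the primary screen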;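 also: 0 = wells with 2.5 mM tranylcypromine and 1 = vehicle-only wells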
* = called active by the depositor; x = no result shown. Compounds with a hit are over-represented: about 27% of the library has one in this group of screens.

SMILES | sEH inhibitor | CYP2C9 inhib | CYP2C9 activ | CYP2C19 inhib | sEH act | CYP2C19 act
Cc1cccc(CS(=O)(=O)Cc2ccc(C(=O)NCc3cccnc3)o2)c1 | x | -14 | 1.1 | 82* | x | 0.2
CCOc1ccc(N(CC(=O)NCC2CCCO2)S(=O)(=O)c2ccc(SC)cc2)cc1 (stereo unspecified) | 3 | 44 | 0.6 | 68* | -2 | 0.3
COc1cccc(-n2c(Cc3cc(=O)[nH]c(=O)[nH]3)nnc2SCC(=O)N2CCCCC2)c1 | 0 | -19 | 1.2 | 2 | -1 | 1
CCC(=O)N1c2ccccc2C(N(C(C)=O)c2ccccc2)CC1C (stereo unspecified) | -10 | x | x | x | 10 | x
Cc1c2cnn(CC(=O)O)c(=O)c2c(C)n1Cc1ccccc1 | -13 | 7 | 0.9 | 3 | 10 | 1
CC1CCCCC12NC(=O)N(CC(=O)c1ccc[nH]1)C2=O (stereo unspecified) | 2 | 16 | 0.8 | -1 | -3 | 1
Cc1ccccc1Oc1ncccc1C(=O)/C(C#N)=C/N(C)C | -15 | 1 | 1 | 35 | 16 | 0.7
COc1ccc(-c2nnn(Cc3ccccc3F)n2)cc1 | 9 | x | x | x | -4 | x
CCC(=O)OCCNc1cc(Sc2nc3ccccc3s2)c2nonc2c1[N+](=O)[O-] | 2 | 54* | 0.5 | 31 | -3 | 0.7
CCCn1c(SCC(=O)Nc2cccc(C(=O)OC)c2)nnc1-c1cccnc1 | -4 | 51* | 0.5 | 43 | 2 | 0.6
CS(=O)(=O)N1Cc2ccccc2CC1C(=O)OCC(=O)Nc1ccc2ccccc2c1 (stereo unspecified) | 11 | 7 | 0.9 | 0 | -12 | 1
C=CCc1ccc(OCC(O)COc2ccc(CC=C)cc2OC)c(OC)c1 | 10 | 93* | 0.1 | 97* | -11 | 0
CCOc1ccc(NCC(=O)Nc2ccc(Cl)cc2C)cc1 | 17 | x | x | x | -15 | x
CCOC(=O)C(C)n1cnc2c(nnn2Cc2ccc(C)cc2)c1=O (stereo unspecified) | -2 | -191 | 2.9* | 53* | 8 | 0.5
CCOc1ccc(C(=O)NCc2ccncc2)cc1 | 14 | 14 | 0.9 | 37 | -16 | 0.6
Cc1ccc2nc(CSc3nc(C)ccc3C#N)[nH]c2c1 | -4 | 50 | 0.5 | 58* | 6 | 0.4
Cc1cc2ccccc2c(=O)n1CC(=O)NCC(=O)N1CCN(c2cccc(Cl)c2)CC1 | -11 | -71 | 1.7 | -12 | 10 | 1.1
CCCSC1=C(C#N)C(c2ccc(Cl)cc2Cl)CC(=O)N1 (stereo unspecified) | -3 | 67* | 0.3 | 37 | 4 | 0.6
CC(=O)Nc1cccc(C(=O)OCc2ccc(C(=O)Oc3ccc(Cl)cc3)cc2)c1 | -10 | 6 | 0.9 | 7 | 8 | 0.9
CCOC(=O)c1cc2c(=O)n3ccccc3nc2n(Cc2ccccc2Cl)c1=N | x | 57* | 0.4 | 22 | x | 0.8
CC(Sc1nnc(-c2ccc(Cl)cc2)n1C)C(N)=O (stereo unspecified) | -8 | -4 | 1 | -1 | 11 | 1
CC1CCN(C(=O)Cn2cc(C(=O)C3CC3)c3ccccc32)CC1 | -5 | x | x | x | 10 | x
CCCSc1nnc(-c2cccc(S(=O)(=O)N(C)C)c2)n1-c1cc(OC)ccc1OC | 3 | 86* | 0.1 | 77* | -4 | 0.2
CCc1nnc(NC(=O)CSc2nc(-c3ccc(OC)cc3)ns2)s1 | 7 | 72* | 0.3 | 31 | -4 | 0.7
Cc1cccc(-c2noc(CCC(=O)NCc3ccccc3)n2)c1 | 0 | 35 | 0.7 | 13 | -2 | 0.9
SMILES | sEH inhibitor | CYP2C9 inhib | CYP2C9 activ | CYP2C19 inhib | sEH act | CYP2C19 act
O=c1c2cc(F)ccc2[nH]c(=S)n1CCCN1CCOCC1 | -3 | -7 | 1.1 | 67* | 6 | 0.3
CCOc1cc(CNc2ncc(-c3ccc(OC)cc3)n2C)ccc1O | -5 | 47 | 0.5 | 59* | 8 | 0.4
COc1cccc(C(=O)N2CCCC(c3nc(-c4cccs4)no3)C2)c1 (stereo unspecified) | 4 | 68* | 0.3 | 86* | -5 | 0.1
CCOC(=O)c1cnc(SC)nc1Sc1cc(Cl)ccc1Cl | -9 | 21 | 0.8 | -1 | 6 | 1
O=C(CN1C(=O)NC2(CCCCCCC2)C1=O)N1CCOCC1 | 16 | -12 | 1.1 | -4 | -14 | 1
CC(C)[C@H](NC(=O)OC(C)(C)C)c1nnc(SCC(=O)Nc2ccc(Br)cc2)o1 | 11 | 70* | 0.3 | 49 | -12 | 0.5
Brc1ccc(CN2CCSCC2)cc1 | -12 | 44 | 0.6 | 59* | 12 | 0.4
CC1CCCC(C)N1C(=O)CSc1nnc(-c2c[nH]c3ccccc23)o1 (stereo unspecified) | -6 | -8 | 1.1 | 28 | 7 | 0.7
